From PubChem BioAssay (NCI)
This is part of a sample that, as a whole, favours compounds with a hit. Of some 79,000 tested, about 15% had one in any assay. Values without a mark were called inactive. Active and inactive are the calls of the source. No stated cut-off is given here; in the data, active means growth inhibition above about 70%; inactive means the rest.

Test: NCI Yeast Anticancer Drug Screen. Data for the sgs1 mgt1 strain (AID 161);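 further: 0% = growth of cultures given vehicle only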
Details: S. cerevisiae sgs1 mgt1 strain, at 50.0 µM, hits give high values
In short: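 Genetically altered yeast, compound exposure, growth inhibition relative to vehicle.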

Going from `O=S1(=O)CC(N2CCOCC2)C2=C(O1)c1sc(-c3ccccc3)nc1CC2` (stereo not given) to `O=C(Cn1c(-c2ccccc2)cc2ccccc21)N1CCOCC1`, the growth inhibition falls from 14.8% to -39%.

Going from `CCOC(=O)/C(C(C)=O)=C1\C(=O)c2ccccc2-c2ccccc21` to `CN=Cc1ccccc1O.CN=Cc1ccccc1O.[Cu+2]`, the growth inhibition falls from 2.8% to -10.9%.

Compared with `COC(=O)C1=C(C(=O)OC)C2(C3C(SC)=CC(C)(C)CC3S1)N(Cc1ccccc1)CCN2Cc1ccccc1` (stereo not given), `O=C1/C(=C\c2ccccn2)c2ccccc2N1Cc1ccccc1` is higher in growth inhibition: -9.95% for the first, 8.75% for the second.

First: CCCO[C@@H]1[C@@H](OC(C)=O)[C@@H](OC(C)=O)C(C)(C)/C=C/[C@H](C)C(=O)[C@@]2(OC(C)=O)C[C@@](C)(OC(C)=O)[C@H](OC(C)=O)[C@@H]2[C@H]2OC(=O)CC[C@@]12OC(=O)c1ccccc1
Second: CC(=O)OCC12CCC(C)=CC1O[C@H]1[C@@H](OC(C)=O)[C@H](OC(C)=O)[C@]2(C)[C@@]12CO2 (stereo not given in full)
The growth inhibition of the first is lower: -56.5% for the first, -19.6% for the second.

Compared with `Clc1ccc2c(N3CCC(CCC4CCN(c5ncnc6cc(Cl)ccc56)CC4)CC3)ncnc2c1`, `Clc1ccc2c(c1)-c1c3c(nn1-c1ccccc1)-c1ccccc1SC3O2` (stereo not given) is higher in growth inhibition: -7.4% for the first, 17.9% for the second.

Going from `Cn1cnnc1Sc1c([N+](=O)[O-])nc(-c2ccc([N+](=O)[O-])cc2)n1C` to `O=[N+]([O-])c1cccc(C2=NON(c3ncccn3)C3N=CC=CN23)c1` (stereo not given), the growth inhibition rises from 10.1% to 14.3%.

Going from `COc1ncn(C2CC(OC(=O)c3ccc(C)cc3)C(COC(=O)c3ccc(C)cc3)O2)c(=O)n1` (stereo not given) to `O=C(Nc1ccc(F)cc1)C(=O)C(C1OC(=O)c2ccccc21)[N+](=O)[O-]` (stereo not given), the growth inhibition rises from -14.7% to 8.7%.

First: CC(C)Cn1cnc2c(Cl)nc3ccccc3c21
Second: CC1CN=C(N(C(=O)Nc2ccc(Cl)c(Cl)c2)c2ccccc2)S1 (stereo not given)
The growth inhibition of the first is higher: 23.4% for the first, -5.7% for the second.

Going from `O=c1cc(-c2ccc(F)cc2)oc2ccccc12` to `COC(=O)C1Cc2ccccc2C1=O` (stereo not given), the growth inhibition falls from -9.05% to -14.8%.

Going from `COC(=O)C(Cl)(Cl)c1nc(NC(C)=O)[nH]c(=O)c1Cl` to `COC(=O)c1c(O)ccc(O)c1C(=O)OC`, the growth inhibition falls from 3.65% to -13.6%.

Compared with `O=C1CC2(CCCc3sccc32)C(=O)N1` (stereo not given), `CC12NN=NC1C(=O)NC2=O` (stereo not given) is higher in growth inhibition: 1.55% for the first, 20.6% for the second.

Compared with `Cn1c(=O)c2c(nc(CCCCCCCCc3nc4c(c(=O)n(C)c(=O)n4C)n3C)n2C)n(C)c1=O`, `CCC(CCCCCc1ccccc1)(C(=O)O)C(=O)O` is higher in growth inhibition: -24.8% for the first, 21.7% for the second.

Compared with `CCCCC(=O)N1SC(NC(=O)OC)=Nc2ccccc21`, `COC(=O)/C=C(\C)Nc1cccc([N+](=O)[O-])c1` is lower in growth inhibition: 61.8% for the first, -18.9% for the second.

Going from `CC(=O)C(N)C(C)C` (stereo not given) to `CCOC(C)C=O` (stereo not given), the growth inhibition falls from 19.2% to -21.4%.

Compared with `CN(C)C(=S)/N=c1\ssc(=S)n1Cc1cccs1`, `O=C(NO)/C(CC(=O)c1ccccc1O)=N\O` is higher in growth inhibition: -19.6% for the first, -11.2% for the second.

Going from `CCOC(=O)C1CC(C)CC1=O` (stereo not given) to `CC(C)(C)OC(=O)N1CC(C)(C)N2C(=O)C3(CCCO3)C12` (stereo not given), the growth inhibition falls from -4.6% to -7.15%.

Compared with `N#Cc1ccc(/C=N\NC(=O)CCSCCC(=O)N/N=C/c2ccc(C#N)cc2)cc1`, `O=C(CCCCCCCCC(=O)NCC1(c2ccccc2)CCNCC1)NCC1(c2ccccc2)CCNCC1` is lower in growth inhibition: 7.65% for the first, -15.2% for the second.

Compared with `CC(C)(C)NC(=O)C12C3C4C1C1C2C3C41C(=O)NC(C)(C)C` (stereo not given), `O=C1NC(=O)[C@@H](OCC2CCCCC2)[C@@H]2OCC3OC(C(O)C3O)C12` (stereo not given in full) is higher in growth inhibition: -15.9% for the first, 9.9% for the second.

Compared with `NC(=O)C(CCN1CCCCC1)c1ccccc1` (stereo not given), `COc1cccc2c1N=c1c(Cl)c3c(c(Cl)c1O2)=Nc1c(OC)cccc1O3` is lower in growth inhibition: 7.75% for the first, -0.25% for the second.

In the case of `O=C(NC1=C(Cl)C(=O)c2ccccc2C1=O)C(=O)c1c(O)c2ccccc2oc1=O`, the growth inhibition is reported as 87.8% (active).
For `CCOC(=O)c1ccc(NC(=O)Nc2cc(C(F)(F)F)ccc2Cl)cc1`, the growth inhibition was 92.9% (active).

Test: NCI Yeast Anticancer Drug Screen. Data for the cln2 rad14 strain (AID 165);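 further: 0% = growth equal to vehicle treated cultures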
Details: S. cerevisiae cln2 rad14 strain, at 50.0 µM, hits give high values
In short: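 Growth of compound-exposed yeast (cln2 rad14 genotype) measured and expressed as inhibition relative to vehicle.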

Going from `O=S1(=O)CC(N2CCOCC2)C2=C(O1)c1sc(-c3ccccc3)nc1CC2` (stereo not given) to `O=C(Cn1c(-c2ccccc2)cc2ccccc21)N1CCOCC1`, the growth inhibition falls from 14.3% to -18.1%.

Compared with `CCOC(=O)/C(C(C)=O)=C1\C(=O)c2ccccc2-c2ccccc21`, `CN=Cc1ccccc1O.CN=Cc1ccccc1O.[Cu+2]` is lower in growth inhibition: -19.2% for the first, -73.8% for the second.

Going from `COC(=O)C1=C(C(=O)OC)C2(C3C(SC)=CC(C)(C)CC3S1)N(Cc1ccccc1)CCN2Cc1ccccc1` (stereo not given) to `O=C1/C(=C\c2ccccn2)c2ccccc2N1Cc1ccccc1`, the growth inhibition rises from 9.05% to 16.9%.

Going from `CCCO[C@@H]1[C@@H](OC(C)=O)[C@@H](OC(C)=O)C(C)(C)/C=C/[C@H](C)C(=O)[C@@]2(OC(C)=O)C[C@@](C)(OC(C)=O)[C@H](OC(C)=O)[C@@H]2[C@H]2OC(=O)CC[C@@]12OC(=O)c1ccccc1` to `CC(=O)OCC12CCC(C)=CC1O[C@H]1[C@@H](OC(C)=O)[C@H](OC(C)=O)[C@]2(C)[C@@]12CO2` (stereo not given in full), the growth inhibition rises from -16.1% to 42.4%.

Compared with `Clc1ccc2c(N3CCC(CCC4CCN(c5ncnc6cc(Cl)ccc56)CC4)CC3)ncnc2c1`, `Clc1ccc2c(c1)-c1c3c(nn1-c1ccccc1)-c1ccccc1SC3O2` (stereo not given) is higher in growth inhibition: -39.4% for the first, 19.3% for the second.

Compared with `Cn1cnnc1Sc1c([N+](=O)[O-])nc(-c2ccc([N+](=O)[O-])cc2)n1C`, `O=[N+]([O-])c1cccc(C2=NON(c3ncccn3)C3N=CC=CN23)c1` (stereo not given) is lower in growth inhibition: 35.1% for the first, -4.9% for the second.

Compared with `COc1ncn(C2CC(OC(=O)c3ccc(C)cc3)C(COC(=O)c3ccc(C)cc3)O2)c(=O)n1` (stereo not given), `O=C(Nc1ccc(F)cc1)C(=O)C(C1OC(=O)c2ccccc21)[N+](=O)[O-]` (stereo not given) is higher in growth inhibition: -22.4% for the first, 14.1% for the second.

Compared with `CC(C)Cn1cnc2c(Cl)nc3ccccc3c21`, `CC1CN=C(N(C(=O)Nc2ccc(Cl)c(Cl)c2)c2ccccc2)S1` (stereo not given) is higher in growth inhibition: 0.25% for the first, 23.8% for the second.

Going from `O=c1cc(-c2ccc(F)cc2)oc2ccccc12` to `COC(=O)C1Cc2ccccc2C1=O` (stereo not given), the growth inhibition falls from 0.95% to -40.5%.

Compared with `COC(=O)C(Cl)(Cl)c1nc(NC(C)=O)[nH]c(=O)c1Cl`, `COC(=O)c1c(O)ccc(O)c1C(=O)OC` is higher in growth inhibition: -20% for the first, -16.6% for the second.

Going from `O=C1CC2(CCCc3sccc32)C(=O)N1` (stereo not given) to `CC12NN=NC1C(=O)NC2=O` (stereo not given), the growth inhibition rises from -21.1% to 12%.

First: Cn1c(=O)c2c(nc(CCCCCCCCc3nc4c(c(=O)n(C)c(=O)n4C)n3C)n2C)n(C)c1=O
Second: CCC(CCCCCc1ccccc1)(C(=O)O)C(=O)O
The growth inhibition of the first is higher: -45% for the first, -55% for the second.

Going from `CCCCC(=O)N1SC(NC(=O)OC)=Nc2ccccc21` to `COC(=O)/C=C(\C)Nc1cccc([N+](=O)[O-])c1`, the growth inhibition falls from 67.2% to -36.9%.

First: CC(=O)C(N)C(C)C (stereo not given)
Second: CCOC(C)C=O (stereo not given)
The growth inhibition of the first is higher: 7.9% for the first, -36% for the second.

First: CN(C)C(=S)/N=c1\ssc(=S)n1Cc1cccs1
Second: O=C(NO)/C(CC(=O)c1ccccc1O)=N\O
The growth inhibition of the first is higher: 6.75% for the first, -2.05% for the second.

First: CCOC(=O)C1CC(C)CC1=O (stereo not given)
Second: CC(C)(C)OC(=O)N1CC(C)(C)N2C(=O)C3(CCCO3)C12 (stereo not given)
The growth inhibition of the first is lower: -4.4% for the first, -0.4% for the second.

Going from `N#Cc1ccc(/C=N\NC(=O)CCSCCC(=O)N/N=C/c2ccc(C#N)cc2)cc1` to `O=C(CCCCCCCCC(=O)NCC1(c2ccccc2)CCNCC1)NCC1(c2ccccc2)CCNCC1`, the growth inhibition falls from 18.4% to -3.25%.

Going from `CC(C)(C)NC(=O)C12C3C4C1C1C2C3C41C(=O)NC(C)(C)C` (stereo not given) to `O=C1NC(=O)[C@@H](OCC2CCCCC2)[C@@H]2OCC3OC(C(O)C3O)C12` (stereo not given in full), the growth inhibition rises from -39.7% to 23.2%.

Going from `NC(=O)C(CCN1CCCCC1)c1ccccc1` (stereo not given) to `COc1cccc2c1N=c1c(Cl)c3c(c(Cl)c1O2)=Nc1c(OC)cccc1O3`, the growth inhibition falls from 9.5% to -13.9%.

In the case of `O=C(NC1=C(Cl)C(=O)c2ccccc2C1=O)C(=O)c1c(O)c2ccccc2oc1=O`, the growth inhibition is reported as 84.2% (active).
In the case of `CCOC(=O)c1ccc(NC(=O)Nc2cc(C(F)(F)F)ccc2Cl)cc1`, the growth inhibition is reported as 92.2% (active).
